# According to the supplement of paper PMC5499739:
# Over roughly 16,000 sequences, “Z-score” has its median near -0.37; the highest 2% begin near 3.1. The sample as a whole holds a higher share of the highest values than the screen did.
# System: RBM10 RRM1-ZnF-RRM2 (GST-tagged construct)
# Test: RNAcompete 7-mer binding Z-score; higher = stronger binding preference
# Description: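 RNAcompete: 20 pmol GST-tagged RBM10 RNA-binding constructs were incubated with a designed RNA pool of about 241,000 sequences up to 41 nt (1.5 nmol) on glutathione beads for 30 min at 4 °C and washed. Bound RNAs were identified by microarray hybridisation. Each RNA 7-mer is scored by a one-sided Z-score of its enrichment, computed over probes that contain the 7-mer within longer pool sequences.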
row,Sequence,RNAcompete 7-mer binding Z-score
1,UUUGAGU,-0.213
2,CGGGAAG,2.07
3,CUUUCCG,-0.777
4,UGGGGCA,3.52
5,UAGGGGC,2.34
6,AGUCCUC,-0.708
7,CUUCUGC,-0.959
8,UCAUAUC,-0.613
9,UGGGGCG,2.66
10,UCGGUGA,0.479
11,GCUUUAA,-0.726
12,CUGGGUA,1.78
13,GGUUAGC,1.03
14,CGUCACU,-0.515
15,UAUGGAA,1.22
16,ACUUUCU,-0.959
17,AAUAGGA,1.57
18,AGAAGAA,1
19,GACGGGG,2.79
20,CUUUACG,-0.81
21,UAGAGGG,3.16
22,AAGGAAA,3.21
23,UGGGAGA,2.56
24,UGGUAGU,0.585
25,GGGUGAA,3.66

row,Sequence,RNAcompete 7-mer binding Z-score
1,GCCAUGU,-0.632
2,CGAAAGG,1.98
3,CCGUAUC,-0.876
4,UGAAAGG,2.76
5,GGUGAGA,2.68
6,AGUGGCA,1.68
7,AGUGUGG,2.64
8,GUCAAUU,-0.602
9,GAUACUG,-0.118
10,CCUCCAA,-0.857
11,AAUGGAG,3.01
12,UGGAAGU,1.6
13,GGGUAAA,3.9
14,UGGAUGG,3.42
15,CGCGUGG,1.41
16,CUCGAAA,-0.493
17,AUCGCAA,-0.388
18,GCGUGUC,-0.235
19,AGGGGUC,1.76
20,CGUUGGA,0.548
21,CUCAACA,-0.704
22,CACCCUG,-0.89
23,UAGCGAG,0.694
24,CGCACGG,-0.0124
25,GUGAAGG,3.69

row,Sequence,RNAcompete 7-mer binding Z-score
1,UUUGAUG,-0.358
2,UGGCUUU,-0.464
3,UGGGAGU,1.95
4,CGAUGUU,-0.657
5,CAGAAGG,2.37
6,UCGGUUG,0.286
7,AUGGGUU,2.86
8,GGAGUGA,2.63
9,UCAGCUU,-0.905
10,UGGGGGA,3.33
11,UUGGGUG,3.43
12,CCCCCCA,-0.38
13,GAGGGUA,4.4
14,UUGUGUG,0.0604
15,AAUAUGG,1.27
16,GGGGAUG,3.68
17,GAAAGGU,4.42
18,GACUCCA,-0.704
19,GUGGGAA,3.49
20,CGGUGAA,0.723
21,UCGCGUU,-0.602
22,GUGGGUU,2.54
23,CACUUCC,-0.868
24,UGUGGGG,3.75
25,CCAAGGG,1.05

row,Sequence,RNAcompete 7-mer binding Z-score
1,UGGUGGA,2.74
2,UAACGCU,-0.646
3,UUGGGGA,2.27
4,CAAGGAG,2.31
5,CAGGGGU,2.91
6,GGGGGUA,3.52
7,GAUAGGA,3.17
8,GUAAAAA,0.253
9,ACUAGGC,-0.235
10,GGAUUGC,0.88
11,AGCAGGA,2.45
12,GAGGGAU,3.31
13,GGGCGAA,2.68
14,CGAUUUA,-0.704
15,GUCAGAG,0.406
16,GAGUAGG,3.6
17,UGGGCGG,3.38
18,GGGACCA,1.9
19,CUCGAAG,-0.318
20,UGUAGAU,0.235
21,AAGGUUU,2.37
22,CUUCCAU,-0.799
23,AUGGUGA,2.09
24,UGGUACA,0.949
25,AACAUGC,-0.435

row,Sequence,RNAcompete 7-mer binding Z-score
1,GGGUGCG,2.85
2,AGUCGCG,-0.0634
3,UCAAGCU,-0.621
4,GAGUCCU,-0.453
5,GUGGGAU,3.57
6,GCGAGGA,2.06
7,CGGUUAG,0.691
8,GCAUCGA,-0.22
9,GGGGGUG,3.43
10,AAAACGU,-0.0197
11,UCAUUCU,-0.752
12,UGCGCAG,0.0677
13,UUUAGGG,1.51
14,CGAGGUU,0.727
15,UGGAUAA,1.07
16,GGUGAAA,1.83
17,UACCGAA,-0.428
18,UUUGGGG,2.13
19,UCUUGCG,-0.664
20,AGAUAAG,0.989
21,GGGGGUU,3.29
22,GAUGAAC,0.385
23,UAGAGGU,1.68
24,GAUGGGC,2.09
25,UAGGGCU,1.3

row,Sequence,RNAcompete 7-mer binding Z-score
1,GGGGUAA,3.5
2,UUGGUGG,2.09
3,UAAGGCU,0.224
4,AGAAGGG,4.09
5,GGGGAAA,3.02
6,GUAGAGG,4.02
7,UAACUAC,-0.551
8,ACCAUUG,-0.584
9,GGGAAUG,3.43
10,UGAGGGC,2.22
11,UCGAGUU,-0.482
12,GGUGUGG,3.86
13,UCUUCGG,-0.657
14,GAGGGCG,2.81
15,GGGGUAG,4.58
16,ACUGCCC,-0.439
17,AGGCCCG,-0.759
18,GCGGUGA,1.39
19,UAGGGUU,3.14
20,UGAGGCU,0.315
21,AAAGGUG,3.5
22,CUGACGG,0.243
23,UACCCCU,-0.65
24,GACUUCA,-0.672
25,CUUAAUC,-0.905

row,Sequence,RNAcompete 7-mer binding Z-score
1,AGUUUUG,-0.0707
2,GGGAUAG,3.83
3,AGGAGUG,2.8
4,ACCAGGU,0.399
5,CUGGGGA,1.32
6,AGGGGCA,2.36
7,GCCAGCA,-0.205
8,CGGAGGG,2.92
9,AGGGAGG,3.18
10,CGAUAAU,-0.256
11,CCCCAAU,-0.755
12,GUCGCUG,0.0495
13,GGCGAGC,1.87
14,UUUGCCG,-0.766
15,CAAGGUG,2.13
16,CGGGGUC,1.9
17,AACGGGA,3.38
18,AUCUCUG,-0.846
19,UAUGGAG,1.68
20,GCCAUCG,-0.646
21,AAGCAGA,0.672
22,AGUGGGU,3.35
23,UAAGCAU,-0.555
24,AAGUCUU,-0.697
25,AGCAUUU,-0.726

row,Sequence,RNAcompete 7-mer binding Z-score
1,UGGUGAA,1.22
2,AGCGGGA,3.24
3,CGCAAGG,0.341
4,AUUCCCC,-0.613
5,GGGCUGC,1.14
6,UUGGGAA,1.92
7,AGGGUAG,3.71
8,GAUAUGC,-0.078
9,GGAGCGA,2.9
10,GGUUUGU,0.811
11,CUGGGAU,0.964
12,UCGUGGG,2.23
13,UCCAGCC,-0.799
14,UGGGUGA,3.5
15,GGAGGAA,3.08
16,AGGGAAG,4.36
17,UCGGGGA,1.7
18,GGGUGAG,4.12
19,UCUGAUC,-0.876
20,GGUGGGC,3.19
21,AAAGGCU,0.796
22,CCCAGCU,-0.657
23,UGGUGGU,2.37
24,GAGGUGA,2.6
25,GCUUAAG,-0.439

row,Sequence,RNAcompete 7-mer binding Z-score
1,ACGAGGG,3.71
2,CAAAUAG,-0.144
3,UAUCACG,-0.435
4,GGAUUGG,3.28
5,ACGGGGU,3.8
6,AACAGGC,1.62
7,AUGAGGC,1.35
8,ACCGUAG,-0.147
9,GAGGAAA,2.2
10,AUGAGGG,4.32
11,CACUGAG,-0.209
12,GUAGGGC,2.85
13,UCGGAGU,0.257
14,CGCUGGA,-0.027
15,GGAGAGA,1.26
16,UGGGAGG,4.58
17,GUAUGGA,2.44
18,AUAAGCU,-0.391
19,GGCGGGA,3.23
20,AGAAGCU,-0.508
21,GAUAAGU,0.0969
22,UGGGAUA,2.85
23,AGGAAGG,4.46
24,UCAGGGG,1.46
25,AAGGAUG,3.89

row,Sequence,RNAcompete 7-mer binding Z-score
1,CGGUAGG,2.15
2,GGAUUGU,0.822
3,GUGGAGC,2.47
4,GUGUGGA,2.7
5,CUGGGUG,1.82
6,GUAAGGA,3.28
7,UGGGGAA,3.58
8,GGACUUG,0.319
9,CCAUUUU,-1.08
10,CGGGGGU,3.06
11,GAGUGGU,2.52
12,CAAGGAA,1.77
13,GUGGGGC,3.47
14,GCGGGGG,3.51
15,AUAAGAA,0.177
16,UGAGCCC,-0.435
17,GUGGGUA,3.07
18,GAGUGGA,3.07
19,CGGGGUA,3.42
20,AAUGGGG,4.38
21,UGCAACC,-0.504
22,CCGAUUG,-0.606
23,UAUGGGG,3.19
24,GGUAGGA,3.37
25,CAUGCAA,-0.289

row,Sequence,RNAcompete 7-mer binding Z-score
1,CAUUCUA,-0.821
2,AGAGCGG,1.46
3,UGCAGGG,2.53
4,UAAGUCA,-0.0816
5,ACCCAGG,-0.173
6,UAGGGUC,2.16
7,UAAGGAG,1.9
8,UUACUGC,-0.799
9,UUAGGGA,2.36
10,GCAAGGA,2.65
11,CGAUUAA,-0.493
12,AGAGGUG,2.05
13,CAGGGUC,1.42
14,UUCCGUC,-0.726
15,CCGUCCA,-0.704
16,AAGUGCG,0.698
17,CAAGGAU,1.42
18,GGGGAAG,3.91
19,AUGUAAC,-0.147
20,AAGGUGA,3.62
21,GCUCGCA,-0.373
22,AAGAAGG,3.81
23,GGGCAGG,3.39
24,GGCUUGU,-0.318
25,AGUGGGC,2.96

row,Sequence,RNAcompete 7-mer binding Z-score
1,AUCUGAA,-0.643
2,GCAUUUA,-0.661
3,AGGGUAC,2.7
4,GGUGAGG,4.3
5,GGGCGGU,2.58
6,AGCGCUG,-0.0889
7,AGGGGGC,1.4
8,AGCGGGG,3.96
9,GGACGGG,4.18
10,GGACGGC,1.05
11,CGAAUGG,1.4
12,AACUCGU,-0.861
13,CGAGCGG,3.33
14,UGAGGGU,3.92
15,UGCGGGA,1.7
16,GGGGUGC,2.58
17,UGGGUGC,2.74
18,GUUUUGU,0.024
19,GUAGGUA,2.25
20,CUCCUAU,-0.956
21,GUUAUCU,-0.395
22,ACCUCUG,-0.814
23,UUCUUAU,-0.744
24,UCAAUGC,-0.533
25,AAGGCAA,1.95

row,Sequence,RNAcompete 7-mer binding Z-score
1,CGGAAAA,0.854
2,UGGAGGC,2.16
3,AAGAUGU,0.13
4,GCUGGGG,2.46
5,GCGGUGG,3.01
6,CGGGUGA,2.55
7,GGGAGGU,3.39
8,GGAGGUG,3.64
9,AUUCUCC,-0.679
10,AAAGGGU,4.71
11,GCUGGGU,1.78
12,GGCGGGG,3.64
13,CGAUUGG,0.825
14,GGGAAAA,3.43
15,ACUGGGG,1.58
16,UAAGGUA,1.39
17,GAGCCCC,-0.581
18,AGGGUGA,4.25
19,UAGUGAC,0.21
20,CGAAUAA,-0.224
21,AAAUGGA,3.34
22,AACCAGU,-0.235
23,CGGUAGU,0.37
24,GUGUGGG,3.75
25,GGGGUGA,3.52

row,Sequence,RNAcompete 7-mer binding Z-score
1,CGGAUAU,0.348
2,CGUAAAG,-0.0743
3,UUGGGUA,1.95
4,CGGUGGU,1.62
5,AGUAAGU,0.188
6,UCCUUAA,-0.715
7,CGUCAUA,-0.519
8,GAAGGUU,2.96
9,AGAAGGA,4.29
10,AUAGGAG,2.27
11,AGAAGGC,1.17
12,UGAUAUA,-0.366
13,AAUAGGU,1.27
14,CGGGAUA,1.44
15,AGAGGGG,1.94
16,AUGGAGA,2.59
17,CGCAACU,-0.825
18,AGGAAUG,2.07
19,AAUGGUC,0.822
20,CAGGGUG,2.84
21,GCGUGGG,3.66
22,UUAGGCC,-0.471
23,CUCUUCC,-0.879
24,AAAAAGG,2.19
25,ACGGGAU,1.88

row,Sequence,RNAcompete 7-mer binding Z-score
1,AGGGGAG,2.52
2,CGGGGUG,3.36
3,AGGGGCG,2.07
4,CGGUAGA,1.01
5,UUGGGGU,2.84
6,AAAUGGC,1.42
7,CGUAGAG,0.636
8,AGGGACU,1.09
9,CGCUUUC,-0.77
10,UACCUGC,-0.887
11,GUAAGUC,-0.0743
12,AGUGGUA,1.92
13,GCAGGAA,2.07
14,CGGAAAG,1.91
15,GGUGGUU,2.03
16,AAAGCAA,0.563
17,UCGCGCA,-0.595
18,GAAGGCG,2.66
